What all share (experiment): NCI-60 one-dose screen, 48 h (100 = growth as untreated, 0 = no growth, -100 = all killed)
What all share (conditions): 10 µM unless noted

Assay [1] concerns HCT-15 colon.
Assay [2] relates to HT29 colon.
For assay [3], the system named is SNB-75 CNS.
Assay [4] concerns SNB-19 CNS.
The test system of assay [5] is U251 CNS.
Assay [6] has as its system PC-3 prostate.
Assay [7] has as its system SK-MEL-5 melanoma.
Assay [8] deals with UACC-62 melanoma.
Assay [9] concerns LOX IMVI melanoma.
Assay [10] relates to SK-MEL-28 melanoma.
In assay [11] the test system is SK-MEL-2 melanoma.
Assay [12] deals with EKVX NSCLC.
Assay [13] relates to SN12C renal.
For assay [14], the system named is UO-31 renal.
Assay [15] has as its system TK-10 renal.
Assay [16] relates to ACHN renal.
The test system of assay [17] is CAKI-1 renal.
The test system of assay [18] is CCRF-CEM leukemia.
The test system of assay [19] is MOLT-4 leukemia.
In assay [20] the test system is A498 renal.

Each structure is given as a SMILES string. This is part of a sample that, as a whole, favours compounds with a hit. Of some 83,000 tested, about 20% had one in any assay.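 A percent growth of 40 corresponds to 60% growth inhibition; 0 means no net growth; -100 means all cells died. Active threshold: below 10.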 A number with no mark means an inactive call. Calls of active or inactive are those of the source.

`Fc1cc(F)cc(NNC(=S)c2ccccc2)c1`: the growth in assay [1] is 28.2%; in [2], 101%; in assay [3], 70.9%; in [4] it was 61.7%; in assay [5] it was 28.9%; in assay [6] it was 22%. The growth in assay [7] was 46.2%; in assay [8] it was 31.8%; in assay [9], 44.8%; in assay [10], 48.9%; in assay [11], 76%; in assay [12], 39.7%. The growth in assay [13] was 9.96% (active); in assay [14] it was 26.4%; in [15] it was 92.3%; in assay [16], 55.4%; in assay [17] it was 56.2%; in [18] it was 24.2%. In assay [19], the growth is 25.1%.
With `OCC(Nc1ncnc2ccc(-c3cnc4cnccn34)cc12)c1ccccc1` (stereo unspecified), the growth was 92.3% in assay [1]; 83.5% in assay [2]; 85.6% in [3]; 70.6% in assay [4]; 88.5% in assay [5]; 79.9% in [6]. In addition, the growth was 37.5% in assay [7]; 74.1% in assay [8]; 85.2% in assay [9]; 97.8% in [10]; 45% in assay [11]; 52.3% in assay [12]. Moreover, the growth in assay [14] was 36.6%; in assay [15], 40%; in [16], 43.3%; in assay [17], 41.7%; in assay [20], 76.4%; in [18], 80.5%. In assay [19], the growth was 76.1%.
Turning to `Cc1cc(=O)oc2cc(OCCCOc3ccc(/C=C/C(=O)Nc4ccc(Br)cc4)cc3)ccc12`, the growth in assay [1] is 82.3%; in assay [2], 90.8%; in assay [3], 115%; in assay [4], 86.9%; in assay [5] it was 97.8%; in assay [6], 81.8%. Further, the growth is 85% in [7]; 94.5% in [8]; 67.9% in [9]; 86.6% in assay [10]; 91.1% in assay [11]; 91.6% in [12]. In addition, the growth in assay [14] is 82.3%; in assay [15] it was 78.9%; in [16] it was 46.7%; in [17] it was 104%; in [20], 82.9%; in assay [18] it was 83.6%. The growth in [19] was 96.4%.
On to `CN1CCN(Cc2ccc(NC(=O)c3cncc(C#Cc4cnc5ccc(OCC(F)F)nn45)c3)cc2C(F)(F)F)CC1`, for which the growth in assay [1] is -57.4% (active); in [2], -66% (active); in assay [3], -95.1% (active); in [4] it was -31.7% (active); in [5], -72.7% (active); in [6] it was -19.4% (active). Besides, the growth is -95.7% (active) in [7]; -46.8% (active) in assay [8]; -91.2% (active) in assay [9]; -82.4% (active) in assay [10]; -86.5% (active) in [11]; -69.1% (active) in assay [12]. In addition, the growth in assay [14] is -95.8% (active); in [15] it was -84.4% (active); in assay [16], -98.3% (active); in assay [17], -95.9% (active); in [20], -91.7% (active); in assay [18], 2.09% (active). In addition, the growth in [19] is -21.7% (active).
On to `O=C(N/N=C\c1ccc(F)cc1)c1ccc2nc(-c3ccc(Br)cc3)[nH]c2c1`, for which the growth in [1] is 22.2%; in assay [2], -58.9% (active); in [3], 53.7%; in assay [4], 23.2%; in assay [5], -62.1% (active); in [6], 40.4%. Also, the growth in [7] was 56.3%; in [8], 49.2%; in assay [9], -12.3% (active); in assay [10], 10.8%; in [11] it was 83.2%; in assay [12] it was 53.1%. Also, the growth in assay [14] was 55.4%; in assay [15], 42.4%; in assay [16], 12%; in assay [17], 43%; in [20], 80.8%; in [18] it was 53.6%. For the same compound, in assay [19], the growth is 31.7%.
As for `C#Cc1nc(/C=C/CCCCCCC(=O)NO)cs1`, the growth is 77% in assay [1]; 54.2% in [2]; -17.1% (active) in [3]; 86.1% in assay [4]; 63.2% in [5]; 72.8% in [6]. The growth is 63.2% in assay [7]; 45.8% in assay [8]; -84.2% (active) in assay [9]; 75.4% in [10]; 96.1% in [11]; 89.5% in assay [12]. Also, the growth was -93.1% (active) in assay [14]; 31.6% in assay [15]; -39.1% (active) in assay [16]; -11.4% (active) in assay [17]; 73.9% in assay [20]; -39.3% (active) in [18]. Further, the growth in assay [19] was -14% (active).
For `CN1CCC[C@]2(C)[C@H]3CC[C@@H]4[C@@H]5[C@H]6OC[C@@]5(CCC6(C)C)CC[C@@]4(C)[C@]3(C)CC[C@H]2C1(C)C`, the growth in [1] is 24.4%; in assay [2] it was 21.6%; in assay [3], 89.1%; in [4], 84.8%; in assay [5], 27.5%; in assay [6], 74.2%. The growth in assay [7] is 93.8%; in assay [8], 98.4%; in assay [9], -74.5% (active); in assay [10] it was 96.2%; in assay [11], 108%; in assay [12], 99.6%. Also, the growth is 88.9% in assay [13]; 91.5% in [14]; 108% in [15]; 86.9% in [16]; 10.4% in [17]; 37.7% in assay [19].
Take `NC1C2CCC1CN(c1cnc(C(=O)Nc3cc(F)cc4cccnc34)cn1)C2` (stereo unspecified): the growth in assay [1] was 6.16% (active); in assay [2], 22.7%; in assay [3], 46.4%; in assay [4], 69.7%; in assay [5], 60.1%; in assay [6] it was 61.4%. Besides, the growth is 93.2% in assay [7]; 78.9% in [8]; 26.3% in assay [9]; 63.5% in assay [10]; 101% in assay [11]; 71.2% in assay [12]. The growth was 34.9% in assay [14]; 91.2% in assay [15]; 28.3% in [16]; 38.5% in assay [17]; 72.8% in [20]; 25% in [18]. Besides, in [19], the growth is 16.3%.

These data come from PubChem BioAssay (NCI).
